# Compound activity from PubChem.
# A selection: hits, their analogues and other compounds. The true share with any hit is near 11%.
# HP1b binding inh – HP1-beta chromodomain-methylated histone interaction inhibition | P83916 | AlphaScreen HP1-beta / biotin-H3K9me3 peptide binding | Potency, µM (series often up to 114 µM), inactives show at the top dose activity change, negative = inhibition, hits mostly inhibitors | 0.56% of 390,000 active | AID 540317; also: nearly all actives have a fitted effect of over 70% in size
# Target sequence (P83916 whole entry, looked up): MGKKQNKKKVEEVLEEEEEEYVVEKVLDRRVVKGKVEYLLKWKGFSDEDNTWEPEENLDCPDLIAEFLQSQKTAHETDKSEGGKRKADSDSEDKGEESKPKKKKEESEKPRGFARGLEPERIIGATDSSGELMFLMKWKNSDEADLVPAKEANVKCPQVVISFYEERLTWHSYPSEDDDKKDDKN
#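 HP1-beta protein (50 nM final) preincubated 30 min at room temperature with biotinylated H3(1-18)K9me3 peptide (50 nM) in PBS pH 7.4, 0.01% Tween-20, then compound added for 30 min. AlphaScreen streptavidin donor/nickel chelate acceptor beads (10 ug/mL final), 30 min dark, luminescence read.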
# G9a inh – inhibitors of human histone lysine methyltransferase G9a | Q96KQ7 | G9a H3K9 monomethylation, AlphaScreen, 2 h | Potency, µM (doses to about 102 µM), for the others: top-dose activity, negative = inhibition, hits mostly inhibitors | 8.8% of 350,000 active; also: % is scaled to controls: 0 for no effect and ±100 for the full control effect; nearly all actives have a fitted effect of over 75% in size
# Target sequence (Q96KQ7 913-1193 limits assumed): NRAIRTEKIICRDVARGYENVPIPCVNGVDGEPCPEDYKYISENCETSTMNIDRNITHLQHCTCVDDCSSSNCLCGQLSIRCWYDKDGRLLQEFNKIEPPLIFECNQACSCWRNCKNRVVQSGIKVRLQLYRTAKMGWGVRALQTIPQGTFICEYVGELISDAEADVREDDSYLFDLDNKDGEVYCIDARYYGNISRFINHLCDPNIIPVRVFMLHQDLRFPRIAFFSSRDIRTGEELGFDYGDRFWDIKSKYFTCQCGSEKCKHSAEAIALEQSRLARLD
#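 Chemiluminescent proximity detection of H3K9 monomethylation, read after 10 min bead incubation in the dark. Reaction: 20 nM G9a, 500 nM biotin-H3K9 peptide, 20 uM SAM cofactor, 2 h, room temperature, following 15 min enzyme-compound preincubation.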
# L3MBTL1 inh – L3MBTL1 (human) inhibition. 0.66% of 230,000 active. AlphaScreen L3MBTL1–H3K9me1 peptide binding. Q9Y468. AID 485360. Potency, µM (doses to about 57.1 µM), without a hit: top-dose activity, negative = inhibition, actives largely listed as inhibitors; also: % is scaled to controls: 0 for no effect and ±100 for the full control effect; nearly all actives have a fitted effect of over 60% in size
#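 Read-out is AlphaScreen signal from streptavidin donor and nickel chelate acceptor beads (10 ug/mL final each) bridging L3MBTL1 (50 nM) and biotinylated K9-monomethylated H3(1-15) peptide (75 nM), after 30 min compound exposure at room temperature.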
# BAZ2B inh – inhibitors of human BAZ2B bromodomain; AlphaScreen BAZ2B-H3K14Ac peptide displacement; AID 504333; Potency, µM (highest dose often 114 µM), inactives show top-dose activity change, negative = inhibition, actives largely listed as inhibitors; 4.4% of 360,000 active; Q9UIF8; also: % is scaled to controls: 0 for no effect and ±100 for the full control effect; nearly all actives have a fitted effect of over 60% in size
#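 Protein-peptide AlphaScreen: BAZ2B 50 nM, b-H3K14Ac 50 nM, 1x PBS pH 7.4 + 0.01% Tween-20. Preincubation 30 min RT; cpd 30 min RT (top 110 uM); beads 20 min RT, light-protected.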
# JMJD2A Tudor – inhibitors of human JMJD2A Tudor domain | AlphaScreen JMJD2A-Tudor / H3K4me3 peptide binding | Potency, µM (highest dose often 114 µM), without a hit: at the top dose activity change, negative = inhibition, actives largely listed as inhibitors | 4.4% of 390,000 active | AID 504339; also: % is scaled to controls: 0 for no effect and ±100 for the full control effect; nearly all actives have a fitted effect of over 50% in size
# Starred values were filed as active, the others as inactive; u = inconclusive; x = not tested or not shown; [ ] = dose if it differs, or a comment. Calls follow the shape of the dose curve; as a rule, active = well fitted inhibition curve with a large enough effect; inconclusive = small, poorly fitted or top-dose-only effect; inactive = no such curve, though single readings can be large or run the other way. Potency is read from the fitted curve at half-maximal effect.
SMILES,HP1b binding inh,G9a inh,L3MBTL1 inh,BAZ2B inh,JMJD2A Tudor
CCCCSCCCNC(=O)CN1C(=O)COc2ccc(S(=O)(=O)N3CCCC3)cc21,40%,8%[59 µM],x,-18%,-3%
COc1cccc(NC(=O)C2CCN(S(=O)(=O)c3c(C)noc3/C=C/c3cccs3)CC2)c1,19%,-26%[59 µM],x,x,-22%
Cc1ccc(OCCSc2nc3ccccc3n2CC(=O)NC(C)C)cc1,43%,-41%[59 µM],x,-27%,-7%
CCOc1ccc(S(=O)(=O)NCCC(=O)N(C)CC(=O)Nc2ccc(N3CCOCC3)cc2)cc1,7%,35µM*,4%,-3%,-14%
O=C1CCCCCN1Cc1nnc(SCc2nc3ccccc3s2)n1-c1ccccn1,38%,50µM*,-1%,-22%,-22%
COc1ccccc1NC(=O)c1c(C)cc(C)nc1SCC(=O)Nc1ccc(C)cc1,34%,-6%[59 µM],x,-21%,-20%
CCC(=O)N1CCCc2cc(S(=O)(=O)N3CCC(C(=O)Nc4ccccc4CC)CC3)ccc21,4%[57 µM],17%[59 µM],x,-10%,-21%
CC(C)C[C@H](NC(=O)[C@H](CCCCN)NC(=O)[C@H](CCCNC(=N)N)NC(=O)[C@H](C)NC(=O)[C@H](CO)NC(=O)[C@H](CCCCN)NC(=O)[C@H](CCCNC(=N)N)NC(=O)[C@H](C)NC(=O)CNC(=O)[C@@H](NC(=O)[C@H](Cc1ccccc1)NC(=O)CNC(=O)CNC(=O)[C@@H](N)Cc1ccccc1)[C@H](C)O)C(=O)N[C@@H](C)C(=O)N[C@@H](CC(N)=O)C(=O)N[C@@H](CCC(N)=O)C(=O)O,x,24%[59 µM],x,x,x
COc1ccc(C)cc1NC(=O)C(NC(=O)c1cc(OC)c(OC)c(OC)c1)C(C)C (stereo unspecified),u,1%,4%,x,40µM*
O=S(=O)(c1cccs1)N1CCN(CC(O)COC2CCCc3ccccc32)CC1 (stereo unspecified),u,18µM*,5%,50µM*,4µM*
O=C(NCCc1ccc(Cl)cc1)c1nnc(Cc2ccc(Cl)cc2Cl)o1,6%,6%[59 µM],x,-2%,-14%
CCOc1ccc(N2CC(C(=O)Nc3ccncc3)CC2=O)cc1 (stereo unspecified),16%,4%[59 µM],x,u,-14%
CCn1ccnc1CNCc1ccc(OCC(O)CN(C)Cc2ccccc2)cc1 (stereo unspecified),8%,x,-16%,u,u
CC(=O)C1=C(C)NC(SCc2ccc(C#N)cc2)=C(C#N)C1c1ccco1 (stereo unspecified),34%,u,4%,-33%,20µM*
CC(C)OC(=O)Nc1ccc2nc(-c3cscn3)[nH]c2c1,x,-50%[12.7 µM],x,x,x
O=C(CSc1ncnc2nc[nH]c12)c1ccc2ccccc2c1,17%,-12%[59 µM],22%,-22%,79µM*
CN(C)c1ccc(/C=C(/C#N)C(=O)NCc2ccccc2)o1,40%,3.5µM*,-1%,-11%,-1%
S=C(NCC1CCCO1)c1ccc(Br)cc1 (stereo unspecified),u,8.9µM*,-4%,-4%,-34%
CCCCCCCCCCCCCCCCCCNC(=O)OCC(COP(=O)([O-])OCC[n+]1ccsc1)OC (stereo unspecified),x,21µM*,x,x,x
Cc1cc([N+](=O)[O-])cc(/C=N\NC(=O)C2COc3ccccc3O2)c1O (stereo unspecified),30%,-51%,25µM*,28µM*,50µM*
CCCN1CCN(CC2=C(C(=O)OCC)C(c3cccc(OC)c3OC)NC(=O)N2)CC1 (stereo unspecified),38%,3%[59 µM],x,-4%,0%
O=C(CSc1ccsc1[N+](=O)[O-])Nc1cc(F)ccc1F,u,35µM*,40µM*,20µM*,45µM*
CCCCn1c(=O)c2oc3ccccc3c2n(Cc2ccc(C)cc2)c1=O,29%,10%[59 µM],x,3%,-3%
Cc1cccc(C)c1OCC(=O)NCC1(N(C)C)CCCCC1,25%,-10%[59 µM],x,-6%,-3%
COc1ccc(S(=O)(=O)NC(Cc2cnc[nH]2)C(=O)O)cc1 (stereo unspecified),5%,u,7%,-2%,13µM*
SMILES,HP1b binding inh,G9a inh,L3MBTL1 inh,BAZ2B inh,JMJD2A Tudor
COc1cccc(CNC(=O)C2CCCN(c3nn4cc(-c5ccc(C)cc5)nc4s3)C2)c1 (stereo unspecified),10%,-1%[59 µM],x,-2%,-9%
CC(Sc1nncn1C)C(=O)Nc1ccc(S(N)(=O)=O)cc1 (stereo unspecified),17%,x,6%,-2%,-10%[11.4 µM]
O=C(NNC(=O)c1cccs1)c1cccnc1,20%,-7%[59 µM],x,3%,-7%
Cc1ccc(/C=C(\CCC(=O)O)c2nc3ccccc3s2)cc1[N+](=O)[O-],5%,-8%[59 µM],0%,-11%,-30%
Cc1cc(Nc2cccc([N+](=O)[O-])c2)c2cccc(C)c2n1,16%,x,-4%,-11%,-32%
COc1cc(C)c(CN2CCSCC2)cc1C,-3%,-31%[0.501 µM],-7%[2.29 µM],u,32µM*
CC12CCC(C/C1=N\N=C1\NC(=O)/C(=C\c3cccc(Br)c3)S1)C2(C)C (stereo unspecified),-14%,1.3µM*,-7%,-28%,u
S=C(NCc1ccncc1)NC1CCCC1,20%,50µM*,8%,-17%,-10%
CCOC(=O)Cn1nc(-c2ccccc2)nc1-c1ccccc1,73%,28%[59 µM],1%,6%,5.6µM*
Fc1ccccc1Nc1n[nH]c(=S)s1,45µM*,2.8µM*,-1%,50µM*,2.8µM*
Cc1cccc(N2C(=O)C(O)=C(C(=O)c3cccs3)C2c2cccc(Oc3ccccc3)c2)n1 (stereo unspecified),19%,50µM*,u,u,-33%
Cc1cccc(NC(=O)Cn2c(=O)n(CCCS(=O)(=O)C3CCCCC3)c(=O)c3ccccc32)c1,15%,9%[59 µM],x,-20%,-9%
O=C(CCC(=O)Nc1ccccc1)N/N=C/c1ccncc1,7%,20%[59 µM],23%,1%,-17%[11.4 µM]
Cc1cccc(CNc2nc(-c3ccc4c(c3)OCO4)nc3ccccc23)c1,x,5%[0.501 µM],x,x,x
CC(C)CN1CCC2(CC1)CCN(C(=O)c1cccc(F)c1)CC2,x,-8%[12.7 µM],x,x,x
C/C(=N\Nc1ccc(C(=O)O)cc1)c1ccc(Br)cc1,u,x,u,50µM*,71µM*
Cc1ccc(CN(C(=O)COc2ccc(Cl)c(C)c2)c2ccccn2)o1,25%,1%[59 µM],x,-1%,-3%
